Compound activity: PubChem BioAssay, National Center for Advancing Translational Sciences (NCATS)
Sampled rows, rich in hits. Any-hit rate of the full collection: about 2.8%.
TSG101-PTAP inh = qHTS Validation Assay for Inhibitors of HIV-1 Budding by Blocking the Interaction of PTAP/TSG101: Sytravon Library Screen | Fluorescence polarization, FITC-PTAP peptide/Tsg101, 20 min | Potency, µM (doses to about 115 µM), usual class: inhibitors | 44,000 tested, under 10 active | AID 1347069, 2019; also: potency is read from the fitted curve at half-maximal effect; 0% is about no effect
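Compounds pinned into 10 uM Tsg101 binding domain, then 50 nM FITC-PTAP peptide added in pH 7.5 HEPES buffer; FP read after 20 min, room temperature. Total S+P intensity flags fluorescent compounds; active cut-off <25 µM, efficacy <60%.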
S16 viability = Cell viability qHTS assay in S16 Pmp22-F2sN cells; Potency, µM (doses to about 57.5 µM), for inactives: at the highest dose activity change, negative = cytotoxicity, most hits filed as cytotoxic; 43,000 compounds, 0.48% hits; S16 Pmp22-F2sN Schwann cells viability, CellTiter-Glo, 24 h; also: potency is read from the fitted curve at half-maximal effect; % is scaled to controls: 0 for no effect and ±100 for the full control effect; nearly all actives have a fitted effect of over 65% in size
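Seed 500-1,000 S16 Pmp22-F2sN cells per well in phenol-red-free DMEM with 10% heat-inactivated FBS; pin-add 23 nL compound; incubate 24 h at 37C; add CellTiter-Glo, wait 15 min protected from light; read luminescence.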
pS6 MEF inh = Acumen qHTS Assay for Inhibitors of the mTORC1 Signaling Pathway in MEF (Tsc2-/-, p53-/-) Cells: Sytravon | Tsc2-/- p53-/- MEF, phospho-rpS6 immunofluorescence/PI, 24 h | Potency, µM (highest dose often 38.3 µM), without a hit: at the top dose activity change, negative = inhibition, actives largely listed as inhibitors | 44,000 compounds, 0.78% hits | AID 493208, 2011;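 also: potency is read from the fitted curve at half-maximal effect; plate controls were DMSO for no effect and rapamycin for full effect; nearly all actives have a fitted effect of over 50% in size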
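Compounds act on Tsc2-/-, p53-/- fibroblasts carrying an empty vector for 24 h before fixation and dual staining for phospho-S6 and DNA (propidium iodide). Values are percentages of cells above a rapamycin-defined pS6/PI threshold.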
PMP22 txn prim = Cell-based coincidence reporter assay to measure PMP22 gene transcription in S16 Pmp22-F2sN cells - Primary screen; Potency, µM (titrated, usually from 57.5 µM), for the others: at the top dose activity change, negative = inhibition, actives largely listed as inhibitors; S16 Pmp22-F2sN Schwann cells (luciferase reporters placed in the Pmp22 gene), FLuc/NLuc coincidence luminescence, 24 h; 43,000 compounds, 2% hits; active = clear falling dose curves in both reporters; inconclusive = both reporters move, but less clearly or upward; inactive = either reporter flat; the % is the NLuc reporter signal; also: potency is read from the fitted curve at half-maximal effect; % is scaled to controls: 0 for no effect and ±100 for the full control effect
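Reporter cells (S16 Pmp22-F2sN, 500–1,000 per well) exposed to compounds for 24 h, 37C, 5% CO2; lysis with FLuc read after 10 min, then Stop&Glo and NLuc read after 10 min.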
GALK inh = qHTS Assay for Inhibitors of Human Galactokinase (GALK): NCGC Sytravon Library Screen | P51570 | recombinant GALK, Kinase-Glo ATP luminescence, 1 h | Potency, µM (top dose mostly 57.5 µM), inactives show top-dose activity, negative = inhibition, usual class: inhibitors | 44,000 tested, under 10 active | AID 1347072, 2019;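 also: plate controls were full GALK reaction for no effect and reaction lacking GALK for full effect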
Target sequence (P51570 whole entry, looked up): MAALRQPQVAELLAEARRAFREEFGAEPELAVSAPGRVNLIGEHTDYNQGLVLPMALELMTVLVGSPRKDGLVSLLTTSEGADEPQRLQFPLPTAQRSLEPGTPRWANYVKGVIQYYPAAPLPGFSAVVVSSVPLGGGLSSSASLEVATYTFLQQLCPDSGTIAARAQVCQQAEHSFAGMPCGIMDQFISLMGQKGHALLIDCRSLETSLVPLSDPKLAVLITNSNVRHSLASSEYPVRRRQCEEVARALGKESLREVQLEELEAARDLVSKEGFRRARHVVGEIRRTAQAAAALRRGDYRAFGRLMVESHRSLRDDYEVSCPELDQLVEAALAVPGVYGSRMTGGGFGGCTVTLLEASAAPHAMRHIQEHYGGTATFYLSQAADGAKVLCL
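Luminescent ATP-depletion readout (Kinase-Glo Plus) after 1 h room-temperature incubation of human GALK (5 nM) with galactose 100 µM and ATP 35 µM, pH 8.0 HEPES/Mg2+ buffer; compounds tested in qHTS format.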
Active calls of the source: *; i = inactive; ? = inconclusive. Unless noted, calls follow the shape of the dose curve; as a rule, active = well fitted curve in the direction sought with a large enough effect; inconclusive = small, poorly fitted or top-dose-only effect, or another doubt; inactive = no such curve, though single readings can be large; an effect the other way counts as inactive or inconclusive.

SMILES | TSG101-PTAP inh | S16 viability | pS6 MEF inh | PMP22 txn prim | GALK inh
O=S(=O)(c1ccc(Br)cc1)c1nnn2c1nc(Nc1cccc(C(F)(F)F)c1)c1sccc12 | i | -5% | 4% | ? | -1%
Cc1ccccc1NS(=O)(=O)c1ccc2c(c1)NC(=O)CCS2 | i | 2% | 4% | -13% | -7%
COC(=O)c1c(C)oc2ccc(N(C(=O)Oc3ccccc3)S(=O)(=O)c3ccc(C(C)(C)C)cc3)cc12 | i | -21% | 5% | 6.6µM* | 0%
Cc1ccc(S(=O)(=O)c2cc3cc(C(=O)Nc4ccc(C)cc4C)ccc3oc2=O)cc1 | i | -10% | 0% | ? | 0%
CCOc1ccc(NC(=O)c2sc3nc4n(c(=O)c3c2C)CCCC4)cc1 | i | -3% | 1% | -138% | -10%
CC1CCCN(CCCNC(=O)c2ccc3c(c2)N(Cc2ccc(Cl)cc2)C(=O)c2ccccc2S3(=O)=O)C1 (configuration not stated) | i | ? | 13µM* | ? | 8%
O=S(=O)(NCC(c1cccs1)S(=O)(=O)c1ccccc1)c1ccc(F)c(C(F)(F)F)c1 (configuration not stated) | i | 20µM* | 2% | ? | -3%
COCc1c(Br)c(C)nc2sc3c(=O)n(-c4cccc(Br)c4)nnc3c12 | i | -1% | 0% | -4% | 2%
Cc1c(Cl)cccc1NC(=O)Cn1cc(C(=O)C2CCCCC2)c2ccccc21 | i | ? | -23% | 10µM* | 3%
O=C(Nc1nnc2n1CCS2)c1cc(C(F)(F)F)cc(C(F)(F)F)c1 | i | ? | 0% | 8.9µM* | 0%
Cc1c2cnn(-c3ccccc3)c(=O)c2c(C)n1C(C)C(=O)NCc1cccc(Br)c1 (configuration not stated) | i | -16% | -9% | ? | -1%
COc1ccc(NC(=O)C(NC(=O)/C=C\c2ccc3c(c2)OCO3)c2ccccc2)cc1 (configuration not stated) | i | -28% | 10µM* | -24% | 6%
CCOc1ccc(-c2cn3c(n2)sc2cc(C(=O)NCCCN4CCCCC4)ccc23)cc1 | i | 7.1µM* | 2% | 14µM* | -2%
O=C(COc1ccccc1)N(Cc1cccnc1)c1nc2ccc(F)cc2s1 | i | -24% | 2% | -27% | -2%
O=C(CSc1nc2ccsc2c(=O)n1-c1ccc(Cl)cc1)NCc1ccc(Cl)cc1 | i | 6% | -3% | ? | 1%
COc1ccc(NC(=O)Cn2cnc3ccc(S(=O)(=O)N4CCC(C)CC4)cc3c2=O)c(OC)c1 | i | 6% | -2% | 1% | 0%
CCOc1ccccc1NC(=O)Cn1c(=O)n(CC(=O)NCc2ccccc2Cl)c(=O)c2sccc21 | i | 28µM* | -3% | ? | -5%
CCc1ccc(CNC(=O)Cc2c(C(=O)O)c(C)cn2C)cc1 | i | 0% | 0% | 28% | -5%
CNC(=O)c1cc2c(n(-c3ccc(C)cc3)c1=O)CC(C)(C)CC2=O | i | 12% | -4% | -7% | 1%
COc1ccc(OC)c(CCNC(=O)c2c(C)oc3ncn(CC(C)C)c(=O)c23)c1 | i | 13% | 4% | ? | 3%
CCS(=O)(=O)c1c(S(=O)(=O)CC)c2cc(C(C)(C)C)ccn2c1C(=O)c1ccc(F)cc1 | i | 3% | ? | -20% | -11%
COc1ccccc1NC(=O)C1CCC(CNS(=O)(=O)c2ccc3c(c2)CC(C)N3C(C)=O)CC1 (configuration not stated) | i | ? | ? | 19µM* | 3%
Cc1cc(NC(=O)c2ccco2)cc(-c2nc3cc(Cl)ccc3o2)c1O | i | -19% | 12µM* | ? | -1%
Cc1ccc(C)c(NC(=O)Cn2nnc(C(=O)NCc3ccco3)c2N)c1 | i | ? | -20% | 10µM* | 3%
